# Shown are actives, neighbours in structure and some others; about 1.1% of the full set was active somewhere.
# GALR2 agonist = GALR2 receptor agonists, primary screen, cell-based | Galanin receptor type 2 (Homo sapiens), O43603 | GALR2-expressing cells, agonist activation read-out | activation, % (concentration not given with the values) | actives 0.48% (n = 140,000) | AID 803, 2007; in the data active = activation above about 5%, passing the limit was not always enough;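 note: 0% = vehicle buffer wells and 100% = reference agonist at full effect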
# Target sequence (O43603 whole entry, looked up): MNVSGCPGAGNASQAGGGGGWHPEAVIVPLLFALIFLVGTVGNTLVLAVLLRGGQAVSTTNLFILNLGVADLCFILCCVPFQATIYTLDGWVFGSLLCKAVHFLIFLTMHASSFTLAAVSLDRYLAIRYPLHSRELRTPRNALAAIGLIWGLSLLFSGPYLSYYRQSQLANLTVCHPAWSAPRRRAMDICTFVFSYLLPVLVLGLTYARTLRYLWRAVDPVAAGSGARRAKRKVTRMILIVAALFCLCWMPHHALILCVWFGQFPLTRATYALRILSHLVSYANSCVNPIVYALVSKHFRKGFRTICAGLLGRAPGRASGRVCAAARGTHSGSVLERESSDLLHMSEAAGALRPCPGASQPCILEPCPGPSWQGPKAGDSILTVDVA
# GALR2 antag = GALR2 antagonists in receptor-expressing cells, primary screen | Galanin receptor type 2 (Homo sapiens), O43603 | antagonist mode | inhibition, % at 4 µM | actives 0.39% (n = 140,000); in the data active = inhibition above about 27%;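 note: cells stimulated with galanin 1-16 at roughly its EC80; 0% = agonist challenge control and 100% = basal control without agonist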
# S1P2 antag = human S1P2 receptor antagonists, primary screen, cell-based; AID 736, 2007; cell-based S1P2 antagonist assay, inhibition at 5 uM; actives 0.21% (n = 97,000); Sphingosine 1-phosphate receptor 2 (Homo sapiens), O95136; inhibition, % at 5 µM; in the data active = inhibition above about 45%;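 note: CRE beta-lactamase reporter cells expressing human S1P2 stimulated with S1P; 0% = agonist at EC80 alone and 100% = agonist plus reference antagonist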
# S1P2 agonist = S1P2 receptor agonists, primary screen, cell-based. Sphingosine 1-phosphate receptor 2 (Homo sapiens), O95136. S1P2-expressing cell line, agonist reporter read-out. activation, % at 4.5 µM. actives 0.46% (n = 97,000). AID 729, 2007; in the data active = activation above about 16%;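 note: 0% = vehicle low control and 100% = maximal reference agonist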
# GALR2 ag confirm = GALR2 agonists, retest of hits, confirmation, cell-based | GALR2-expressing cells, agonist activation | AID 864, 2007 | actives 10% (n = 460) | activation, % at 5.6 µM | shares compounds with GALR2 agonist; in the data active = activation above about 8.4%;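 note: 0% = buffer-only vehicle wells and 100% = full reference agonist response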
# BLA act counter = activators of NFAT-driven beta-lactamase reporter, confirmation, counter-screen for GALR2 agonist project, CHO NFAT-bla cells, FRET readout; actives 10% (n = 460); activation, % at 5.6 µM; AID 865, 2007; beta-lactamase FRET activation; shares compounds with GALR2 agonist;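 active = activation above the screen-wide mean activation plus 3 SD, cut at about 8% in these data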;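 note: 0% = DMSO with PBS wells and 100% = thapsigargin positive control wells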
# Starred values were filed as active, the others as inactive; i = inactive; x = no result shown; ! = not active in a repeat.
SMILES,GALR2 agonist,GALR2 antag,S1P2 antag,S1P2 agonist,others
CCS(=O)(=O)N1CCN(c2cccc(C)c2C)CC1,17*,-5,8,-6,GALR2 ag confirm=-1;BLA act counter=-2
CCOC(=O)c1sc(NC(=O)Nc2ccccc2Cl)cc1C,13*,9,x,x,GALR2 ag confirm=0;BLA act counter=-2
COC(=O)c1cn(NC(=O)c2cccc(N(C)C)c2)c(=O)c2ccccc12,-1,-10,6,-3,
C=CCn1c(N)c(C(=O)Nc2ccc(C)c(C)c2)c2nc3ccccc3nc21,1,5,-35,9,
O=C(CCc1ccc(S(=O)(=O)N2CCOCC2)cc1)N/N=C/c1ccc(O)c(O)c1O,-2,11,x,x,
COc1ccccc1CNC(=O)COC(=O)Cc1ccc(Cl)cc1,-1,-5,x,x,
COc1ccc(C(=O)C(CO)Oc2ccccc2OC)cc1OC (stereo not drawn),-2,-7,13,19*,
COc1cc(C(=O)NNC2=CC(=O)CC(C)(C)C2)cc(OC)c1OC,-1,3,x,x,
CCOc1ccccc1N=c1oc2cc(O)ccc2cc1C(=O)NCC1CCCO1 (stereo not drawn),66*,-25,-48,18*,GALR2 ag confirm=2;BLA act counter=7
O=c1[nH]c(/C=C/c2ccccc2OC(F)F)nc2c1cnn2-c1ccccc1,15*,-11,x,x,GALR2 ag confirm=8.8*;BLA act counter=4
O=C(/C=C/c1ccco1)Nc1cc(Cl)ccc1C(=O)O,12*,-8,x,x,GALR2 ag confirm=-1;BLA act counter=-2
NC(=O)c1ccc(NC(=O)C2CCCO2)cc1 (stereo not drawn),-3,-2,6,219*,
CCOc1cc(/C=N\NC(=O)Cn2nc([N+](=O)[O-])cc2C)ccc1OCc1cccc2ccccc12,35*,-12,-23,-4,GALR2 ag confirm=-1;BLA act counter=-3
CCOC(=O)C1=C(O)/C(=C/c2cn(CC(=O)NCC3CCCO3)c3ccccc23)SC1=Nc1ccc(C)cc1 (stereo not drawn),1,34*,3,-5,
COc1ccc(C(=O)c2sc3nc(-c4ccccc4)ccc3c2N)cc1OC,0,20,57*,-14,
COc1cc(C(=O)ON=C2C=C(C)C(=O)C(C)=C2)cc(OC)c1OC,-1,-10,x,x,
COC(=O)C1CCN(C(=O)COC(=O)Cn2cnnn2)CC1,160*,-7,6,-3,GALR2 ag confirm=-1;BLA act counter=0
Cc1cccn2c(=O)c(/C=C(\C#N)C(=O)NC3CCS(=O)(=O)C3)c(N3CCC(C)CC3)nc12 (stereo not drawn),5,-19,x,x,
CS(=O)(=O)NCCCNc1ccc(Cl)cc1[N+](=O)[O-],58*,-2,1,-4,GALR2 ag confirm=-1;BLA act counter=-1
Cc1ccc(S(=O)(=O)O/N=C2\CCCc3ccccc32)cc1,-6,5,2,-6,
COC(=O)c1ccc(NC(=O)Nc2ccc(F)cc2)cc1,-2,16,x,x,
Clc1ccc(C2C3=C(Nc4ncnn42)c2ccccc2CC3)cc1 (stereo not drawn),-3,0,6,-10,
CCOCCCNC(=O)C1CC(=O)N(C2CCCC2)C1 (stereo not drawn),28*,-13,-11,-1,GALR2 ag confirm=-1;BLA act counter=-3
COc1cccc2cc(-c3nnc(SCC(=O)NCCc4ccccc4)n3C)oc12,9,6,-6,-7,GALR2 ag confirm=0;BLA act counter=0
O=C(CCC1CCCCC1)N1CCN(Cc2ccc3c(c2)OCO3)CC1,-3,-5,6,-1,
SMILES,GALR2 agonist,GALR2 antag,S1P2 antag,S1P2 agonist,others
c1ccc2[nH]c(-c3ccnc4ccccc34)nc2c1,12*!,15,-28,1,GALR2 ag confirm=-2;BLA act counter=-5
COC(=O)C1=CN(C2CC2)C=C(C(=O)OC)C1c1ccccc1OC,11,-3,-28,13,GALR2 ag confirm=1;BLA act counter=3
Cc1cc(=O)oc2cc3c(cc12)OCCO3,-1,10,x,x,
Cc1cc(C)n2cc(CSc3nc4cc(Cl)ccc4o3)nc2n1,-1,-3,-11,17*,
COc1ccc(CCN2CCC(Nc3nc4ccccc4n3Cc3ccc(F)cc3)CC2)cc1,25*,2,x,x,GALR2 ag confirm=18*;BLA act counter=3
CCOc1ccc(Nc2nc(Cc3nnc(SCC(=O)NCc4ccco4)n3CC)cs2)cc1,12*,-17,-11,-6,GALR2 ag confirm=12*;BLA act counter=27*
NS(=O)(=O)c1ccc(N2N=C(c3ccc(Br)cc3)CC2c2ccc(F)cc2)cc1 (stereo not drawn),156*,-38,-115,161*,
CCOC(=O)CS(=O)(=O)c1nc(-c2ccc(F)cc2)cc(C(F)(F)F)n1,9.3*,51*,x,x,GALR2 ag confirm=3;BLA act counter=-9
CCc1cccc(NC(=O)CSc2nc3c(c(=O)[nH]2)CCCC3)c1,-2,5,x,x,
CCOC(=O)c1cc2cc3ccccc3cc2[nH]1,22*,4,15,15,GALR2 ag confirm=4;BLA act counter=11*
N#C/C(=C\c1c(N2CCCCC2)nc2ccccn2c1=O)C(=O)NC1CCS(=O)(=O)C1 (stereo not drawn),13*,-6,x,x,GALR2 ag confirm=0;BLA act counter=0
CCn1c(=O)c(C(=O)Nc2nc3ccccc3[nH]2)c(O)c2ccccc21,1,2,79*,4,
COc1ccc(C)cc1NCC(=O)Nc1ccc(C(C)(C)C)cc1,0,-2,x,x,
C=CCn1c(SCc2csc(-c3ccc(Cl)cc3)n2)nnc1-c1ccccc1OC,-1,-1,x,x,
CCN(CC)S(=O)(=O)c1ccc(N/N=C/c2cc(OC)c(OC)cc2OC)nc1,49*,9,x,x,GALR2 ag confirm=21*;BLA act counter=33*
Cc1c(C(=O)N/N=C/c2ccc(-c3ccccc3[N+](=O)[O-])o2)sc(N)c1C#N,16*,16,x,x,GALR2 ag confirm=9.2*;BLA act counter=11*
Cc1cccn2c(NC(=O)c3cccs3)c(-c3ccccc3)nc12,-1,17,x,x,
Cc1ccc(C(=O)N/C(=C\c2ccco2)C(=O)NCCCn2ccnc2)cc1C,-1,4,17,-4,
CC1(C)CC(=O)C(C(C2=C(O)CC(C)(C)CC2=O)c2cccc(O)c2)C(=O)C1 (stereo not drawn),-2,0,19,-7,
CC(NC(=O)Nc1cccc([N+](=O)[O-])c1)(C(F)(F)F)C(F)(F)F,0,2,-9,1,
CCOc1ccc(NC(=O)CSCc2cnn(-c3ccccc3)c2-n2cccc2)cc1,-3,-10,-15,-8,
COc1ccc(Nc2cc(C(=O)NCc3ccco3)c3ccccc3n2)cc1,9.7*,10,x,x,GALR2 ag confirm=6;BLA act counter=4
C/C(=C/Cc1c(O)cc2oc(C)cc(=O)c2c1O)COC1OC(CO)C(O)C(O)C1O (stereo not drawn),-1,-6,x,x,
COc1ccc(-c2nnc3n2N=C(c2cccc(Br)c2)CS3)cc1OC,9.7*,9,x,x,GALR2 ag confirm=1;BLA act counter=0
CCOC(=O)Cn1c(=NC(=O)c2cccs2)sc2cc(C(=O)OC)ccc21,14*,-1,x,x,GALR2 ag confirm=-1;BLA act counter=-2
CCCC(=O)c1ccc(N2CCN(C(=O)OCC)CC2)c(F)c1,30*,-5,7,-3,GALR2 ag confirm=-1;BLA act counter=0

# Compound activity deposited in PubChem by The Scripps Research Institute Molecular Screening Center.
